Screens as filed in PubChem.
Myeloid diff MLP – induction of myeloid progenitor differentiation, primary screen, cell-based, flow cytometry, MLPCN library; 360,000 compounds, 1% hits; calls only at 10 µM; ER-HoxA9 myeloid progenitors, lysozyme-GFP differentiation;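 active = normalized GFP-positive differentiation at or above the plate's own cutoff, the solvent-only control mean plus 3 SD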;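 also: cells exposed to compound for four days before flow analysis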
FAS-TE inh – FAS thioesterase domain inhibitors, primary screen, biochemical, fluorescence intensity, uHTS; Fatty acid synthase (Homo sapiens), P49327; recombinant FAS-TE, OMFH fluorogenic substrate, fluorescence endpoint; inhibition, % at 15 µM; 360,000 compounds, 0.67% hits;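 active = compounds whose normalised, plate-corrected inhibition of enzyme fluorescence in the single-dose primary screen is 50% or more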
Target sequence (P49327 whole entry, looked up, the tested form may be a part): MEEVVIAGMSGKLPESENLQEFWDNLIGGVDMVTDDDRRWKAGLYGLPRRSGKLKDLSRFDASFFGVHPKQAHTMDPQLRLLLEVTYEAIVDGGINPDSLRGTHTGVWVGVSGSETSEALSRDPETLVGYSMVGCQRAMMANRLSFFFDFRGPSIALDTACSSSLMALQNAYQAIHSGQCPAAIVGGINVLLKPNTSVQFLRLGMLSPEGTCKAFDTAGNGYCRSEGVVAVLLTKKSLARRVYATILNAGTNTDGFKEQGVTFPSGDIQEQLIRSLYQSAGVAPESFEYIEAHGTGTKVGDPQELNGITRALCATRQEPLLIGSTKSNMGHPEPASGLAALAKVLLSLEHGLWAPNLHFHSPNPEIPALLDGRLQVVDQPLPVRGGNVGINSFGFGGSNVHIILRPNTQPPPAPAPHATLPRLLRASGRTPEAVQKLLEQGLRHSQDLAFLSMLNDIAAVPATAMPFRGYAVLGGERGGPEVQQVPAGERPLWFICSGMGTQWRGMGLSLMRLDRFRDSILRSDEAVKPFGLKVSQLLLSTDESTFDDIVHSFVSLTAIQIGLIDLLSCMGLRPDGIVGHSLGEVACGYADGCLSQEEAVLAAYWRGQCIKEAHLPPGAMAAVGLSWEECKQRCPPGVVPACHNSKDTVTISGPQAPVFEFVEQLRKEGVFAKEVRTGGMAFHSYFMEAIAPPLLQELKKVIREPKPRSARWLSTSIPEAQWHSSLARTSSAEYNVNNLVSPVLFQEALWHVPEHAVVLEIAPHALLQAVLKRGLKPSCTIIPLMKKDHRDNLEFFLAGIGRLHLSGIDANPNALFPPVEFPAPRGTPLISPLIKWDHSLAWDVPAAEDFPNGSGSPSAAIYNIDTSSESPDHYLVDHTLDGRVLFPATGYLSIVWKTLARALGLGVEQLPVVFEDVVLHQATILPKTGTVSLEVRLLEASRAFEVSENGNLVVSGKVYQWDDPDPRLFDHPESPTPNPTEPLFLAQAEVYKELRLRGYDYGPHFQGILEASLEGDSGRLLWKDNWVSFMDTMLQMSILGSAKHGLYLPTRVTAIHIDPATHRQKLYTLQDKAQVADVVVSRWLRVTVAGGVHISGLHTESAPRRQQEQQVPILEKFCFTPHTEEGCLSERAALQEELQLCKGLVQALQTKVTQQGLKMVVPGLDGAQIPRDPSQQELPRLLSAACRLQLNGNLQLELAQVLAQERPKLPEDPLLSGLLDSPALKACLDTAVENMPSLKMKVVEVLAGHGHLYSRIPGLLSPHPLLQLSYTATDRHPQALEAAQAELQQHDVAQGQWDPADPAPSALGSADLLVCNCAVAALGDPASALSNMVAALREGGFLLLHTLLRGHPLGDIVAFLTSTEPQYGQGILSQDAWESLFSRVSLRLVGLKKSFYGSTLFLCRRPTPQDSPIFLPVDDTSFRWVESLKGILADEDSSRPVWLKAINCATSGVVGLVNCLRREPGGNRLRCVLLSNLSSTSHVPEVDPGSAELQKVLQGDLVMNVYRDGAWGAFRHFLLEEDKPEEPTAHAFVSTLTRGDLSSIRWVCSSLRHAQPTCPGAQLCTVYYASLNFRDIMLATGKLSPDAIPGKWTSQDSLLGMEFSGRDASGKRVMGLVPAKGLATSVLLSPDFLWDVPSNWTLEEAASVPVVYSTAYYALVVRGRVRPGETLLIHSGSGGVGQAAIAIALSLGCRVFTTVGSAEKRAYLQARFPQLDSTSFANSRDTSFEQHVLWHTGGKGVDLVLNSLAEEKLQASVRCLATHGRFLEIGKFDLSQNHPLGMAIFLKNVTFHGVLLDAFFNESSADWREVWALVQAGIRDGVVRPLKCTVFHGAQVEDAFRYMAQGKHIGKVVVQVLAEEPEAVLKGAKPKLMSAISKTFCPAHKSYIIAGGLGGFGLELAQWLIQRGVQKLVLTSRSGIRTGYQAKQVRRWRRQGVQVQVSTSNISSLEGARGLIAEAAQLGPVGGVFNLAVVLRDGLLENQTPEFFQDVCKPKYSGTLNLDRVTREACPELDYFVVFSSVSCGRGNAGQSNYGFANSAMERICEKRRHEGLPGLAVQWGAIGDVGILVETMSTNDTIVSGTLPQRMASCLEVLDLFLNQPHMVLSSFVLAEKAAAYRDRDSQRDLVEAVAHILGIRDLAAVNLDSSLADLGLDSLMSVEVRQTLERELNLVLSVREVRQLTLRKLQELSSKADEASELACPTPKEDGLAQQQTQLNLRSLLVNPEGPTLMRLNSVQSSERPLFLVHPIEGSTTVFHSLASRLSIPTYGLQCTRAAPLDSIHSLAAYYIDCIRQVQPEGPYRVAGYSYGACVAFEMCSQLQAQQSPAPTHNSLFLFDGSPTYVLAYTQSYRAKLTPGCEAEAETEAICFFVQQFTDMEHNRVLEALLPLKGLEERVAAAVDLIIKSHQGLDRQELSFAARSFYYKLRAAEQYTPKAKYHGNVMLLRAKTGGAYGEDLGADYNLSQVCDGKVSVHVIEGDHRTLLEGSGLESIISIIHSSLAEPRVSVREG
MPTP block – mitochondrial permeability transition pore inhibitors, primary screen, biochemical, isolated mouse mitochondria, absorbance. inhibition, % at 10 µM. Ca2+ swelling absorbance, 30 min. 360,000 compounds, 1.4% hits. AID 602449, 2012;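 active = inhibition of 50% or more, scaled per plate between neutral and stimulator controls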
GRIN3A LBD mod – binders of NR3A ligand-binding domain, primary screen, biophysical, differential scanning fluorimetry, uHTS. Tm shift relative to glycine control, % at 25 µM. 340,000 compounds, 2.5% hits. Glutamate receptor ionotropic, NMDA 3A (GRIN3A) ligand-binding domain. NR3A LBD differential scanning fluorimetry, Tm shift; 0% = protein alone, 100% = glycine-bound protein. AID 1259313, 2017;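 active = melting temperature shift of at least 10% of the positive control shift, at one fixed dose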
rCAG binder – binders of r(CAG) RNA repeats, primary screen, biochemical, fluorescence | AID 651821, 2012 | r(CAG) RNA repeat, TO-PRO-1 dye displacement fluorescence | 370,000 compounds, 1.3% hits | inhibition, % at 3 µM;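 active = inhibition above the plate cutoff, the mean of all test compounds on that plate plus 3 SD, cut at about 35% in these data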;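 also: higher means more dye released from RNA so lower well fluorescence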
Myeloid diff CP1 – inducers of myeloid progenitor differentiation, confirmation, cell-based, GFP/Mac1 flow cytometry, cherry pick 01. ER-HoxA9 myeloid progenitors, GFP/Mac1 double-positive flow. calls only. AID 651706, 2012. shares compounds with Myeloid diff MLP. 2,300 compounds, 2% hits;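 active = share of green or green-and-red cells above 9 and 9% in run 1 or 4 and 3% in run 2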
GFP autofluor – flagged as fluorescent in myeloid differentiation counter-screen; shares compounds with Myeloid diff MLP; ER-HoxA9 myeloid progenitors, no estrogen, GFP autofluorescence flow cytometry; vehicle wells 0%, positive control 100%; fluorescence response, % (test concentration not listed); 2,300 compounds, 7.4% hits; AID 651707;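 active = over 5% cells positive for green fluorescent reporter, or over 2% positive for both it and APC stain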
Large screens that a line does not name were inactive (follow-up assays come after a bar, where shown). Compounds with a hit are over-represented: about 5.7% of the library has one in this group of screens.

CC(C)(C)OC(=O)NCc1cc(F)ccc1/C=C/S(=O)(=O)NCc1ccc(F)cc1	none (no result: Myeloid diff MLP, FAS-TE inh, MPTP block, GRIN3A LBD mod)
C[C@@H]1CN([C@@H](C)CO)C(=O)CCCn2nncc2CO[C@H]1CN(C)S(=O)(=O)c1ccc2ccccc2c1	none (no result: GRIN3A LBD mod) | Myeloid diff CP1 inactive | GFP autofluor inactive
CCn1c(=O)c(C(=O)NC(C)c2ccccc2)c(O)c2ccccc21 (centres undefined)	Myeloid diff MLP active | Myeloid diff CP1 inactive | GFP autofluor inactive
CC(=O)Nc1nc2cc3c(cc2s1)OCO3	none
CCC(C)[C@H]1CNC(=S)N1CCc1cccc2ccccc12 (some centres undefined)	none
Cc1ccc(S(=O)(=O)NC(=O)C2(C)CCN2C(=O)CC2CCCC2)cc1 (centres undefined)	none (no result: GRIN3A LBD mod)
CCc1nc2c(OCc3cc(Cl)cc(Cl)c3)cccn2c1N(C)C(=O)CC(C)C	none (no result: GRIN3A LBD mod)
Brc1ccc(-c2csc3[n+]2CCCCC3)cc1	Myeloid diff MLP active | Myeloid diff CP1 active | GFP autofluor inactive
CCOc1ccc(CN(C)C(=O)CN2C(=O)NC(c3ccccc3)(c3ccccc3)C2=O)cc1	none
FC(F)(F)COc1nc(N2CCOCC2)nc(N(c2ccccc2)c2ccccc2)n1	none
Cc1noc(C)c1S(=O)(=O)N(C)C[C@@H]1OCc2cnnn2CCCC(=O)N([C@@H](C)CO)C[C@@H]1C	none (no result: Myeloid diff MLP, FAS-TE inh, MPTP block, GRIN3A LBD mod)
Nc1c(NCCN2CCOCC2)c2ccccc2oc1=O	none
C[n+]1ccccc1/C=C/c1ccc2ncccc2c1	Myeloid diff MLP active | Myeloid diff CP1 active | GFP autofluor inactive
CC(Sc1nn(-c2ccccc2)c(=S)s1)C(=O)NCC1CCCO1 (centres undefined)	none | Myeloid diff CP1 inactive | GFP autofluor inactive
COc1ccc(OCCN2CCC(C(=O)NC(c3ccc(F)cc3)c3ncccc3C)CC2)cc1 (centres undefined)	none (no result: GRIN3A LBD mod)
CC(CCN1CCC(C(O)(c2ccccc2)c2ccccc2)CC1)Oc1cccc(C(F)(F)F)c1 (centres undefined)	none (no result: Myeloid diff MLP, FAS-TE inh, MPTP block, GRIN3A LBD mod)
CCOC(=O)c1ccc(N2C(=O)c3n[nH]c(C)c3C2c2ccco2)cc1 (centres undefined)	none
c1ccc(COc2cccc(-c3cc4nc(NCCN5CCOCC5)ccn4n3)c2)cc1	Myeloid diff MLP active (no result: GRIN3A LBD mod) | Myeloid diff CP1 inactive | GFP autofluor inactive
CCC(C(=O)O)n1nnc(-c2ccc(OCc3ccccc3)c(OC)c2)n1 (centres undefined)	none (no result: Myeloid diff MLP, FAS-TE inh, MPTP block, GRIN3A LBD mod)
